Most compounds without a hit are left out; they make up all but 5.2% or so of the library.
Tau fluor cs – counter-screen for tau fibril formation inhibitors. tau K18 P301L Alexa594 fluorescence, heparin fibrillization. Potency, µM (doses to about 57.7 µM), without a hit: top-dose activity change, negative = decrease. 0.93% of 280,000 active. AID 1463; also: potency is read from the fitted curve at half-maximal effect; nearly all actives have a fitted effect of over 55% in size
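Human K18 P301L tau (15 uM unlabeled plus 0.24 uM Alexa 594-labeled, final) in 100 mM sodium acetate pH 7 was mixed with compound and 20 uM heparin and incubated 6 hr at 37 C.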
Sfp inh – Sfp phosphopantetheinyl transferase inhibition | Q9F4F7 | Biochemical Sfp PPTase activity, qHTS | Potency, µM, for inactives: largest response in the series, negative = inhibition, usual class: inhibitors | 3.5% of 310,000 active | AID 1490;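 also: the enzyme is Sfp with the accession as filed and its product quenches rhodamine fluorescence; potency is read from the fitted curve at half-maximal effect; 0% = enzyme reaction without inhibitor and -100% = no enzyme wells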
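Buffer: 50 mM Hepes-Na pH 7.6, 10 mM MgCl2, 0.01% Nonidet P-40, 0.01% BSA. Enzyme 15 nM, pre-exposed to compound 15 min; substrates then added and fluorescence change tracked over 30 min.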
Coupling enz – coupling enzyme interference in Giardia aldolase counter-screen | coupling enzyme system counterscreen, AmpLite Red fluorescence | activity change, negative = inhibition, % at 58.2 µM, hits read low | 0.67% of 290,000 active; in the data active = activity change below about -30%
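Counterscreen of the coupled detection system alone, without aldolase: glyceraldehyde-3-phosphate coupling enzymes plus AmpLite Red readout. Compounds at 57.5 uM final, 10 min RT preincubation, 20 min RT reaction, fluorescence 525/598 nm.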
Tau ThT inhib – tau fibrillization inhibition (ThT binding). recombinant tau K18 P301L, heparin-induced fibrillization, ThT fluorescence. Potency, µM (top dose mostly 57.4 µM), without a hit: at the highest dose activity, negative = inhibition, hits mostly inhibitors. 2.1% of 270,000 active. AID 1460; also: potency is read from the fitted curve at half-maximal effect; nearly all actives have a fitted effect of over 55% in size
Target sequence (P10636 561-689 P618L limits assumed): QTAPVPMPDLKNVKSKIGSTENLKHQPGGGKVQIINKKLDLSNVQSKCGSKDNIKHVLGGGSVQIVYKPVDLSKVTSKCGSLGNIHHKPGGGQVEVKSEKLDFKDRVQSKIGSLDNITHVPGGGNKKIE
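Fibril formation assay: tau K18 P301L at 15 uM with trace Alexa 594 label, heparin inducer 20 uM, pH 7 sodium acetate buffer, 37 C for 6 hr; endpoint ThT signal.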
Tau fibril FP – blocks human tau fibril formation measured by polarization; P10636; K18 P301L tau heparin fibrillization, Alexa594 FP, 6 h; Potency, µM (series often up to 57.7 µM), without a hit: at the top dose activity, negative = inhibition, actives largely listed as inhibitors; 0.39% of 280,000 active; AID 1468; also: potency is read from the fitted curve at half-maximal effect; nearly all actives have a fitted effect of over 55% in size
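FP of Alexa 594-tau after heparin (20 uM) induction. Substrate: human K18 P301L, 15 uM unlabeled, 0.24 uM labeled. Buffer 100 mM sodium acetate pH 7. 6 hr, 37 C.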
An asterisk follows results filed as active; ? = inconclusive; / = no result given; ! = not confirmed by another sample; [ ] = dose if it differs, or a comment. Unless noted, calls follow the shape of the dose curve; as a rule, active = well fitted curve in the direction sought with a large enough effect; inconclusive = small, poorly fitted or top-dose-only effect, or another doubt; inactive = no such curve, though single readings can be large; an effect the other way counts as inactive or inconclusive. Unless noted, % is scaled to controls: 0 for no effect and ±100 for the full control effect.

SMILES | Tau fluor cs | Sfp inh | Coupling enz | Tau ThT inhib | Tau fibril FP
CCC(=O)OC1(C)C(=O)C=C2C=C(CCCNC(=O)OC(C)(C)C)OC=C2C1=O (stereo not drawn) | -5.6% | -4.1% | 0.0 | -2.0% | 3.8%
Cc1ccc(OC(C)C(=O)Nc2nonc2-c2ccc(Br)cc2)cc1C (stereo not drawn) | -2.6% | / | / | -8.4% | 7.0%
O=[N+]([O-])c1nn(-c2ccc3c(c2)OCCO3)n(O)c1=Nc1ccc(Cl)cc1 | ? | -19.4% | -0.1 | 14.1µM* | ?
CCn1c(SCC(=O)NC(=O)NCc2ccco2)nc2sc(C)c(C)c2c1=O | -10.1% | 25.1µM* | 8.2 | ? | ?
COc1ccc(OC)c(Nc2nc(-c3sc(N)nc3C)cs2)c1 | 14.1µM*[quencher] | 8.91µM* | -30.9* | 11.2µM* | -9.1%
COc1ccc(OC)c(N(CC(=O)NCc2ccccc2)S(=O)(=O)c2ccc(OC)c(OC)c2)c1 | / | 50.1µM* | / | / | /
Cc1cc2nc(CSc3ccccc3)cc(=O)n2[nH]1 | -4.8% | -15.3% | -30.9* | -5.8% | 3.8%
CN1CCO/C1=C(\C(Cl)=C(Cl)Cl)[N+](=O)[O-] | -6.4% | -3.0% | -0.7 | -8.2% | -0.4%
CCOC(=O)CCN1C(=O)[C@@H]2[C@H]3C(=CC[C@H]2C1=O)C(=O)[C@H]1O[C@H]1[C@H]3O | -24.1%[11.6 µM] | -5.9% | -1.0 | 3.98µM* | ?
CCOC(=O)N1CCc2c(sc3c2c(=O)n(Cc2ccccc2)c(=O)n3CC(=O)Nc2ccc(F)cc2)C1 | ? | / | / | 7.7% | 10µM*
CCOC(=O)C1=C(O)/C(=C\c2cccc(OC)c2)N=C1C | -7.8% | 1.2% | 1.1 | ? | -6.4%
Clc1ccc(-c2ccc(/C=N/Nc3nncc(-c4ccccc4)n3)o2)cc1 | -27.1% | -7.1% | -4.1 | 2.24µM* | -2.7%
CCOC(=O)c1c(Nc2ccc(F)cc2)nnc(-c2ccccc2)c1-c1ccccc1 | -14.0% | / | / | -12.1% | -1.7%
O=C(NCCN1CCN(Cc2ccccc2)CC1)C1c2ccccc2C(=O)N2CCc3ccccc3C12 (stereo not drawn) | 4.1% | 32.6% | 3.1 | -3.2% | 10.1%
Cc1ccc(N(CC2=NCCN2)c2cccc(O)c2)cc1 | -15.6% | 79.4µM*! | -5.0 | ? | 16.6%
COC(=O)CCCC1=CC2=CC(=O)C(C)(OC(=O)c3cccs3)C(=O)C2=CN1CCc1c[nH]c2ccccc12 (stereo not drawn) | -10.3%[11.6 µM] | 0.3% | -36.1*! | ? | 5.3%[11.6 µM]
C(=C\c1nc2ccccc2[nH]1)/c1ccccc1 | -11.7% | -20.5% | -10.2 | 7.0% | -5.4%
CN(C)c1ccc2c(-c3ccccc3)c3ccc(=[N+](C)C)cc-3oc2c1 | / | ? | 20.3 | / | /
Nc1cc(-c2ccc(Cl)cc2)nn1S(=O)(=O)c1cccc2nsnc12 | 17.8µM*[quencher] | 12.9% | 0.6 | ? | 9.6%
COc1cc(C/C=C\c2ccccc2)c(OC)cc1O | ? | 44.7µM* | -46.8* | 20µM* | ?
CC(C)(C)Nc1c(-c2ccc(O)cc2)nc2ccc(Cl)cn12 | -9.5% | 63.1µM* | -1.5 | ? | -9.7%
Cc1ccccc1/C=N\NC(=O)c1csnn1 | -1.9% | 14.1µM* | -0.1 | ? | -6.6%
O=C1ON=C(c2ccc(Cl)cc2)/C1=C/c1ccc(O)cc1 | -21.5% | 22.4µM* | 15.9 | ? | 3.2%
Cc1ccc2c(CC(=O)N3CCN(c4cccc(Cl)c4)CC3)coc2c1 | -2.9% | / | / | -4.3% | -0.1%
Oc1ccc(-c2cn3c(n2)SCC3)cc1O | 14.1µM*[quencher] | 17.8µM* | -19.9 | 10µM* | ?
SMILES | Tau fluor cs | Sfp inh | Coupling enz | Tau ThT inhib | Tau fibril FP
C=CC1=C2C=C(C3CC3)N(Cc3ccc4c(c3)OCO4)C=C2C(=O)C(C)(OC(=O)c2ccco2)C1=O (stereo not drawn) | -14.5%[11.6 µM] | 3.6% | -5.6 | ? | -1.5%[11.6 µM]
CC1CCN(S(=O)(=O)c2cn(CC(=O)Nc3ccc(F)c(Cl)c3)c(=O)c3ccccc23)CC1 | ? | / | / | -6.8% | 10µM*
O=C(CSc1nc2ccccc2s1)Nc1ccc2c(c1)oc1ccccc12 | 10.8% | -1.2% | -0.7 | 11.7% | 4.7%
COc1ccc(-c2n[nH]c(=S)n2-c2cc(OC)ccc2OC)cc1 | -0.1% | 79.4µM* | 0.8 | -1.9% | -4.5%
CCn1c(SCC(=O)c2ccc(C)cc2)nnc1-c1ccoc1C | -22.3% | 79.4µM* | -7.0 | ? | -13.6%
COc1cc2cc3c4c(cc(OC)c(OC)c4c2cc1OC)CCN3C | 12.6µM*[quencher] | 70.8µM* | -45.1* | 10µM* | ?
NC(=S)N/N=C/c1c(O)ccc2ccccc12 | ? | 7.9% | -6.3 | / | 6.6%
CC1=C(C(=O)OC(C)C)C(c2cccc([N+](=O)[O-])c2)C(C(=O)OC2CN(C(c3ccccc3)c3ccccc3)C2)=C(N)N1 (stereo not drawn) | / | 35.2% | / | / | /
CN1CCc2c(sc(/N=C/c3c[nH]c4ccccc34)c2C(N)=O)C1 | ? | ? | -18.1 | 10µM* | ?
COc1ccc(C(=O)NNC(=O)C(Cc2ccc(O)cc2)NC(=O)c2ccccc2NC(=O)c2ccc(OC)cc2)cc1 (stereo not drawn) | -29.0% | 22.4µM* | -0.5 | -2.9% | -3.3%
CN(Cc1ncc[nH]1)Cc1cn(-c2ccccc2)nc1-c1ccc2c(c1)OCO2 | -3.7% | 11.3% | -2.8 | 0.0% | -3.9%
Cc1ccc(C)n1-c1cccc(N)c1 | ? | 9.5% | -8.9 | 15.8µM* | -11.5%
O=C(NCCc1ccccc1)c1c[nH]c2ccc(S(=O)(=O)Nc3ccccc3F)cc2c1=O | ? | / | / | -5.8% | 12.6µM*
COc1ccc(NC(=O)c2sc3nc(N4CCOCC4)c4c(c3c2N)CCCC4)c(OC)c1 | / | -13.4% | 1.7 | / | /
CC(C)Sc1ncc(Cl)c(C(=O)Nc2ccc(S(=O)(=O)N3CCCCC3)cc2)n1 | ? | / | / | -3.8% | -8.9%
Cc1c(NC(=S)NC(=O)c2cccc3ccccc23)cccc1C(=O)O | / | -2.7% | 3.9 | / | /
COc1ccc(C2C(C#N)=C(N)Oc3c2sc2nc(C)cc(C)c32)cc1 (stereo not drawn) | ? | 9.2% | -1.0 | 25.1µM* | ?
O=C(N/N=C/c1cn(-c2cccs2)nc1-c1ccccc1)c1ccccc1Cl | ? | 4.9% | 0.4 | -9.2% | ?
O=C(O)c1cc(-c2ccc(/C=N/Nc3ccc(Cl)cc3)o2)ccc1Cl | 11.2µM*[quencher] | -21.5% | -7.7 | 8.91µM* | 2.4%
COc1c(O)cc2c(c1O)C1OC(CO)C(O)[C@H](O)[C@H]1OC2=O (stereo partly drawn) | -2.5% | 12.3% | 4.4 | 2.8% | -9.8%
COc1cc(OC)cc(C(=O)Nc2ccc3oc(-c4ccc(Cl)cc4)nc3c2)c1 | -1.7% | / | / | ? | ?
COc1cccc(NC(=O)c2nn(-c3ccc(C)cc3)c(=O)n(C)c2=O)c1 | -22.4% | / | / | ? | -6.5%
CN1CCN(CC(O)Cn2c3ccccc3c3ccccc32)CC1 (stereo not drawn) | / | 50.1µM* | -2.0 | / | /
